Reference: publication PMC7862700, “An all-to-all approach to the identification of sequence-specific readers for epigenetic DNA modifications on cytosine”

What was measured:
Assay in all cases: DAPPL (digital affinity profiling via proximity ligation, sequencing); 10 mM Tris-HCl pH 7.5, 50 mM NaCl, 1 mM DTT, 4% glycerol, room temperature, 30 min; GST-TFs on glutathione beads, 16-mer random dsDNA library, 0.1% formaldehyde crosslink after washing; high values mean tight binding
FLI1 = target: T1, FLI1 (Homo sapiens, UniProt Q01543 1-452); details: protein: recombinant; tags: N-terminal GST; dsDNA, one strand shown
T1 sequence: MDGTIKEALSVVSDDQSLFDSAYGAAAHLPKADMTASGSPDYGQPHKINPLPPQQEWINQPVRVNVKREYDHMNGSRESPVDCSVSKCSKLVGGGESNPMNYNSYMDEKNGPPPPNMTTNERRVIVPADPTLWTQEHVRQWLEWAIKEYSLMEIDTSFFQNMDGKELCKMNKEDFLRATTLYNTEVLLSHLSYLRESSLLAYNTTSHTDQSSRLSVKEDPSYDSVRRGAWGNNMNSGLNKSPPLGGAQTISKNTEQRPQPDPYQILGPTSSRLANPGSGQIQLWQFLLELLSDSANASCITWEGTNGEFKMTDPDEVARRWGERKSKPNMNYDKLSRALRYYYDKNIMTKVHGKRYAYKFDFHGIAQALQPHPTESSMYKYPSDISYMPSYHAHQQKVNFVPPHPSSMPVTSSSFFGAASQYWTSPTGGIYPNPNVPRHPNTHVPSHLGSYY
Procedure, shortened: (§1)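 GST fusions of human transcription factors were expressed in yeast and captured with glutathione beads. Once given DNA barcodes and pooled alongside a tag-only sample, they were incubated for 30 min at room temperature with 200 nmole of a random double-stranded 16-mer DNA library in Tris/NaCl/DTT/glycerol buffer, then washed, crosslinked (0.1% formaldehyde), proximity-ligated, PCR-amplified and sequenced on an Illumina NextSeq500. The binding signal of each hexamer is its read frequency for a factor divided by its frequency for the tag-only sample.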

ELK1 = target: T2, ELK1 (Homo sapiens, UniProt P19419 1-428); details: protein: recombinant; tags: N-terminal GST; dsDNA, one strand shown
T2 sequence: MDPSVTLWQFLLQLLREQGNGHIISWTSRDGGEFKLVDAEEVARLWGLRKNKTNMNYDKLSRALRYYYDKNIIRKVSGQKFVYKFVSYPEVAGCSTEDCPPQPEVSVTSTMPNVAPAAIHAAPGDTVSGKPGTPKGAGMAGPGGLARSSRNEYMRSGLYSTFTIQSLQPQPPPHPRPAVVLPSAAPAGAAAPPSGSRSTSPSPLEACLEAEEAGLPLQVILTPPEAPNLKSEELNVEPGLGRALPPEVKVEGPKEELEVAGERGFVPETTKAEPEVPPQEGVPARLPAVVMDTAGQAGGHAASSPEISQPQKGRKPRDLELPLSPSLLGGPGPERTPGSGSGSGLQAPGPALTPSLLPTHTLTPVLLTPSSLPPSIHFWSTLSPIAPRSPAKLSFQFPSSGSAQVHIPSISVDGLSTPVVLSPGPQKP
Procedure, shortened: as §1

GABPA = target: T3, GABPA (Homo sapiens, UniProt Q06546 1-454); details: protein: recombinant; tags: N-terminal GST; dsDNA, one strand shown
T3 sequence: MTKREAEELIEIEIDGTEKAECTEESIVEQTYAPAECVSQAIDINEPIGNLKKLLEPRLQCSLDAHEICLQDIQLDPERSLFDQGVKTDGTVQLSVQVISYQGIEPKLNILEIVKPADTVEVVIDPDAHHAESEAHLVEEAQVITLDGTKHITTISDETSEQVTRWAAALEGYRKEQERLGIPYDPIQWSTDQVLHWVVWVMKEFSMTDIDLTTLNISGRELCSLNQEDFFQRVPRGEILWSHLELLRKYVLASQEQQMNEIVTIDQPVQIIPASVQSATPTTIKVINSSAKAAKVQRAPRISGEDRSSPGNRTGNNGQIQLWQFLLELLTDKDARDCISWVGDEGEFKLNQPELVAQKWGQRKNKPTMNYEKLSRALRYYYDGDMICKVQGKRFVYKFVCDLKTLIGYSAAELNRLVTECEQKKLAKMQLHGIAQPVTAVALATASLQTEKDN
Procedure, shortened: as §1

ERG = target: T4, ERG (Homo sapiens, UniProt P11308 1-479); details: protein: recombinant; tags: N-terminal GST; dsDNA, one strand shown
T4 sequence: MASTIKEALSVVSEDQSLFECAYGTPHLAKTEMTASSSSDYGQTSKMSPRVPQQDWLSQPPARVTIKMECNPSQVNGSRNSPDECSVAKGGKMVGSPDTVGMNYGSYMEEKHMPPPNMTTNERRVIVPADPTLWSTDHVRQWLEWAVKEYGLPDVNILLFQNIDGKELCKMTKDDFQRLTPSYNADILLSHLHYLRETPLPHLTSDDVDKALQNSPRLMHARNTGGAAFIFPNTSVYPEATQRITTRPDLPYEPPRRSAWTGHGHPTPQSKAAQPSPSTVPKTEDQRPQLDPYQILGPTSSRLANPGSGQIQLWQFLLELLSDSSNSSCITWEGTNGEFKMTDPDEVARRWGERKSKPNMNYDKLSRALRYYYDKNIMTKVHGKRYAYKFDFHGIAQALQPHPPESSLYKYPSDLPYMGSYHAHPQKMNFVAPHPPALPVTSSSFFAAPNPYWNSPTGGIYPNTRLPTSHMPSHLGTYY
Procedure, shortened: as §1

ELF1 = ELF1 (Homo sapiens, UniProt P32519 1-619); details: protein: recombinant; tags: N-terminal GST; dsDNA, one strand shown
Procedure, shortened: as §1

EHF = target: T5, EHF (Homo sapiens, UniProt Q9NZC4 1-300); details: protein: recombinant; tags: N-terminal GST; dsDNA, one strand shown
T5 sequence: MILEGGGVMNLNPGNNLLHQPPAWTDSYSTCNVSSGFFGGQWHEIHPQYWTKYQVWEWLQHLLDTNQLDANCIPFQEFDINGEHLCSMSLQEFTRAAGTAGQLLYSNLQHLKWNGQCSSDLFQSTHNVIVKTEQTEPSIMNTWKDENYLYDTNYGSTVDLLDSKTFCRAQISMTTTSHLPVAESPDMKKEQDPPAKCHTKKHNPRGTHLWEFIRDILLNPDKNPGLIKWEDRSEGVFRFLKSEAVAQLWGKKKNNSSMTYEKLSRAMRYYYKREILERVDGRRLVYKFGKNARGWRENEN
Procedure, shortened: as §1

SPI1 = SPI1 (Homo sapiens, UniProt P17947 1-270); details: protein: recombinant; tags: N-terminal GST; dsDNA, one strand shown
Procedure, shortened: as §1

SPIB = SPIB (Homo sapiens, UniProt Q01892 1-262); details: protein: recombinant; tags: N-terminal GST; dsDNA, one strand shown
Procedure, shortened: as §1

ELK3 = target: T6, ELK3 (Homo sapiens, UniProt P41970 1-407); details: protein: recombinant; tags: N-terminal GST; dsDNA, one strand shown
T6 sequence: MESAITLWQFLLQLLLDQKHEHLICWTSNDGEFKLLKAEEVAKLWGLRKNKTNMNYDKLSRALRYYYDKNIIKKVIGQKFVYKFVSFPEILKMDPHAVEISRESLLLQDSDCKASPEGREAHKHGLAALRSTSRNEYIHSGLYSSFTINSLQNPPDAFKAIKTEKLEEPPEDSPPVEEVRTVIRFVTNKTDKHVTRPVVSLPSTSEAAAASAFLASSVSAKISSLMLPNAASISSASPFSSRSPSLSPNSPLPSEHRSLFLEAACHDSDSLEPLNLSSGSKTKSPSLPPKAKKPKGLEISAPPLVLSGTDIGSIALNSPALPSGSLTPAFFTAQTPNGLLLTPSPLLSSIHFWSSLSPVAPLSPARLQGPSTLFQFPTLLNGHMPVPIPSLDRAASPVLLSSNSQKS
Procedure, shortened: as §1

FEV = target: T7, FEV (Homo sapiens, UniProt Q99581 1-238); details: protein: recombinant; tags: N-terminal GST; dsDNA, one strand shown
T7 sequence: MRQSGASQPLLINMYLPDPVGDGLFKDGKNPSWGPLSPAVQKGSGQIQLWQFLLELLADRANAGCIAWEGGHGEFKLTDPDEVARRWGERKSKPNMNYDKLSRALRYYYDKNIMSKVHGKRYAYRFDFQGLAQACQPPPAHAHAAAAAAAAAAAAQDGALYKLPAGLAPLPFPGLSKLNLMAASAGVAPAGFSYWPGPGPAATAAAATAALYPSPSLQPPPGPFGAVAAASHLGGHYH
Procedure, shortened: as §1

ETV5 = ETV5 (Homo sapiens, UniProt P41161 1-510); details: protein: recombinant; tags: N-terminal GST; dsDNA, one strand shown
Procedure, shortened: as §1

HSF1 = HSF1 (Homo sapiens, UniProt Q00613 1-529); details: protein: recombinant; tags: N-terminal GST; chain copies: 3; dsDNA, one strand shown
Procedure, shortened: as §1

SPIC = target: T8, SPIC (Homo sapiens, UniProt Q8N5J4 1-248); details: protein: recombinant; tags: N-terminal GST; dsDNA, one strand shown
T8 sequence: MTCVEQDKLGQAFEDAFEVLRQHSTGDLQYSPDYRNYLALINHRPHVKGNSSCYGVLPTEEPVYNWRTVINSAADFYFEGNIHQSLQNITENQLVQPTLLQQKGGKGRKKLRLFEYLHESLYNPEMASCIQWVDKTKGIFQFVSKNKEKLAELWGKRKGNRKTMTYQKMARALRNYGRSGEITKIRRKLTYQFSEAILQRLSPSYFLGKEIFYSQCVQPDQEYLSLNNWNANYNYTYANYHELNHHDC
Procedure, shortened: as §1

ELF4 = ELF4 (Homo sapiens, UniProt Q99607 1-663); details: protein: recombinant; tags: N-terminal GST; dsDNA, one strand shown
Procedure, shortened: as §1

ELK4 = target: T9, ELK4 (Homo sapiens, UniProt P28324-2 1-405); details: protein: recombinant; tags: N-terminal GST; dsDNA, one strand shown
T9 sequence: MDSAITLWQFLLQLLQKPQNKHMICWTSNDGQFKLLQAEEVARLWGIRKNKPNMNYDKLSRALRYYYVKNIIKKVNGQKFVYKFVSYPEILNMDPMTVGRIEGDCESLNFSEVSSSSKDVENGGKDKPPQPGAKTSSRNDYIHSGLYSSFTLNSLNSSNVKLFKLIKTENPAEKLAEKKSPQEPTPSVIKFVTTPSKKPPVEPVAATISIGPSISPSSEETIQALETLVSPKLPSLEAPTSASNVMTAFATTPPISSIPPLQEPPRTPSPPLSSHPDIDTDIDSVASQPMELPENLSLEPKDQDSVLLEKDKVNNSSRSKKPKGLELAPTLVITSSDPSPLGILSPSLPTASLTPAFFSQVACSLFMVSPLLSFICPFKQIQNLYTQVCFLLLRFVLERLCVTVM
Procedure, shortened: as §1

ETV2 = target: T10, ETV2 (Homo sapiens, UniProt O00321 1-342); details: protein: recombinant; tags: N-terminal GST; dsDNA, one strand shown
T10 sequence: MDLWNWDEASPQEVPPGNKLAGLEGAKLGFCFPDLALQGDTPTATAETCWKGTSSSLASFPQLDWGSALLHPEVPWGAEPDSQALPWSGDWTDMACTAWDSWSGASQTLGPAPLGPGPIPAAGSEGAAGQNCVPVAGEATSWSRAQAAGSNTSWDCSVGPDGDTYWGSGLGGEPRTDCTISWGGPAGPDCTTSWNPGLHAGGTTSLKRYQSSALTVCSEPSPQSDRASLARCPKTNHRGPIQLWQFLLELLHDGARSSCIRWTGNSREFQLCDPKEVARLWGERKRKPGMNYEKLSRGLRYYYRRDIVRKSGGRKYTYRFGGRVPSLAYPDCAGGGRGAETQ
Procedure, shortened: as §1

ELF3 = target: T11, ELF3 (Homo sapiens, UniProt P78545 1-371); details: protein: recombinant; tags: N-terminal GST; dsDNA, one strand shown
T11 sequence: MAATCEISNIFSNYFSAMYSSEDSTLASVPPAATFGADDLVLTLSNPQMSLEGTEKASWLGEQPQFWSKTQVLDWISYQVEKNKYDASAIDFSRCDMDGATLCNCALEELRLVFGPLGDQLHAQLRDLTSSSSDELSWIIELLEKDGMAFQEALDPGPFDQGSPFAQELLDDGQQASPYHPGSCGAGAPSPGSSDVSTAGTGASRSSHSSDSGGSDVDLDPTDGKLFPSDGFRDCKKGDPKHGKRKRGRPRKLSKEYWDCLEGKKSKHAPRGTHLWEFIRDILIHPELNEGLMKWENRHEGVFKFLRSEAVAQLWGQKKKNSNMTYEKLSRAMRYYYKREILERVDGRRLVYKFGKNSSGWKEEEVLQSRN
Procedure, shortened: as §1

CRX = CRX (Homo sapiens, UniProt O43186 1-299); details: protein: recombinant; tags: N-terminal GST; dsDNA, one strand shown
Procedure, shortened: as §1

ETV1 = ETV1 (Homo sapiens, UniProt P50549 1-477); details: protein: recombinant; tags: N-terminal GST; dsDNA, one strand shown
Procedure, shortened: as §1

CRX, sequence (O43186 whole entry): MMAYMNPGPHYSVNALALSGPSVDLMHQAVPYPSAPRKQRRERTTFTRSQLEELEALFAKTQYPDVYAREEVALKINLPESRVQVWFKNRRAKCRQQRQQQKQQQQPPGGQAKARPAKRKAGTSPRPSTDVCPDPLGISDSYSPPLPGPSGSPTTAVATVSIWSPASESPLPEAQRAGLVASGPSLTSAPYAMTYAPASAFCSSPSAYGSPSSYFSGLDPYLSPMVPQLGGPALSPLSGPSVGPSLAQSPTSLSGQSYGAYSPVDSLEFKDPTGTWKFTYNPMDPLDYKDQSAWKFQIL
ETV1, sequence (P50549 whole entry): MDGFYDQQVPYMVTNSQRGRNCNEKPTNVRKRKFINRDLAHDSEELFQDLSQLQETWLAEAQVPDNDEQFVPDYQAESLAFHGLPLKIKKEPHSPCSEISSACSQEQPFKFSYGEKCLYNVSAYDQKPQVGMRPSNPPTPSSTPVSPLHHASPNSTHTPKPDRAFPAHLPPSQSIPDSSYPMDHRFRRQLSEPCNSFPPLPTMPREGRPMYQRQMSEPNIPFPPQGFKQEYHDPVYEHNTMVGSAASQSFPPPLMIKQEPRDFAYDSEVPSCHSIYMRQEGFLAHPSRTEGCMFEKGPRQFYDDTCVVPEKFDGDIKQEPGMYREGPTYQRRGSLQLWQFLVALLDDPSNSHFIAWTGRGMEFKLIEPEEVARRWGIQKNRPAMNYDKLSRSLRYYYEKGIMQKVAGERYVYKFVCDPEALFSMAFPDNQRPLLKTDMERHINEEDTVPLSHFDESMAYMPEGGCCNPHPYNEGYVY
ELF4, sequence (Q99607 whole entry): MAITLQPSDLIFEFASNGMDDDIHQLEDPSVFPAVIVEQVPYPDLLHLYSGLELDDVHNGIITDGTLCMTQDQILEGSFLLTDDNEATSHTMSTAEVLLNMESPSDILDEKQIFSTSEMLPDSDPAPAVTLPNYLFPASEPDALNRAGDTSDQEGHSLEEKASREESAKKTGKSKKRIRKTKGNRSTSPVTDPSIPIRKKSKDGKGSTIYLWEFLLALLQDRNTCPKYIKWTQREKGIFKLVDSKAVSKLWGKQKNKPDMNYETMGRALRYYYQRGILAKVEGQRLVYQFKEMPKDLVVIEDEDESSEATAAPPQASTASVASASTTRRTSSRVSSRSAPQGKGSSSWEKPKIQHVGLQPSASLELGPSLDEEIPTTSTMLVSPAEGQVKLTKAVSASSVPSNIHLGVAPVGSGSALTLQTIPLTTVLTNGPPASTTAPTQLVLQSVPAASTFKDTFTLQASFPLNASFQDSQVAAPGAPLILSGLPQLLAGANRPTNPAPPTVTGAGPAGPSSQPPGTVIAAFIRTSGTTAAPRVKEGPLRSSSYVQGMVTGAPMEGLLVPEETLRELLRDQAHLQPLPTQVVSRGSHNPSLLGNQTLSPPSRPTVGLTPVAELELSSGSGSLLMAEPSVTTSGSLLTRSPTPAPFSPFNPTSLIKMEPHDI
ELF1, sequence (P32519 whole entry): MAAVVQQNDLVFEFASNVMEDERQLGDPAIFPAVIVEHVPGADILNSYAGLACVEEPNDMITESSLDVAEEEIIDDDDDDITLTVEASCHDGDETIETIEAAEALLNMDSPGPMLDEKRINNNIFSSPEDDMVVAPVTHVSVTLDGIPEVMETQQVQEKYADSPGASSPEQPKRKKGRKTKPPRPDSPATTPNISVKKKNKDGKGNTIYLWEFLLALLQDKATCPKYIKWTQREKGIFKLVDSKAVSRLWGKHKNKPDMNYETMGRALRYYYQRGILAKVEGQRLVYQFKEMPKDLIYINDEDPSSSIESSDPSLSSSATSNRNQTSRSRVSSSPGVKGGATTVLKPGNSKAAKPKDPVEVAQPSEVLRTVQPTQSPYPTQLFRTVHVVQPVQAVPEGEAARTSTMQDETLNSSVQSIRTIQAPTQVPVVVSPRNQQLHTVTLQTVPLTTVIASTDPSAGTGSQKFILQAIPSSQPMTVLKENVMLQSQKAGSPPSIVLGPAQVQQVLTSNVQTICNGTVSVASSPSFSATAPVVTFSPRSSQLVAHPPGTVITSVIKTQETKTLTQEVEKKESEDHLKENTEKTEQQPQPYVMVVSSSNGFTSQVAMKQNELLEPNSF
SPIB, sequence (Q01892 whole entry): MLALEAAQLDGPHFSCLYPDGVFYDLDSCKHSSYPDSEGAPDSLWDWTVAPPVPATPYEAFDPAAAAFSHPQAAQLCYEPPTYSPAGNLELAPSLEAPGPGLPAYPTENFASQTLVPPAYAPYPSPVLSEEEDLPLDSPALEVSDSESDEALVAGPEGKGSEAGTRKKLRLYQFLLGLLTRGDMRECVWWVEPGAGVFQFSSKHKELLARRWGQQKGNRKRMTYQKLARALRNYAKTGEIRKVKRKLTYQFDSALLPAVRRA
ETV5, sequence (P41161 whole entry): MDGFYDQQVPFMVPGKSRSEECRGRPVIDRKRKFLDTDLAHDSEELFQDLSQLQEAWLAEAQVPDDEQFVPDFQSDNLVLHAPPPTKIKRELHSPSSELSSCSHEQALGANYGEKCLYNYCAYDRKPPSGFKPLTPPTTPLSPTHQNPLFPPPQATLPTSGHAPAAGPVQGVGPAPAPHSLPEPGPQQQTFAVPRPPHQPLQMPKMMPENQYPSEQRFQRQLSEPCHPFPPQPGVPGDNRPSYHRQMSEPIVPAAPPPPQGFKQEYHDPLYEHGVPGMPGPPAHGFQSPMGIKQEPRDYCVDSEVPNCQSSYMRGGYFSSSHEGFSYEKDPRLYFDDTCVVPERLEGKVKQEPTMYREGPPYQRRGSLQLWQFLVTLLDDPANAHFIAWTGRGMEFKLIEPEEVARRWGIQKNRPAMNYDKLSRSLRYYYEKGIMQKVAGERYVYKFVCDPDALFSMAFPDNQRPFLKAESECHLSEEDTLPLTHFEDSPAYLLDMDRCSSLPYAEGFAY
HSF1, sequence (Q00613 whole entry): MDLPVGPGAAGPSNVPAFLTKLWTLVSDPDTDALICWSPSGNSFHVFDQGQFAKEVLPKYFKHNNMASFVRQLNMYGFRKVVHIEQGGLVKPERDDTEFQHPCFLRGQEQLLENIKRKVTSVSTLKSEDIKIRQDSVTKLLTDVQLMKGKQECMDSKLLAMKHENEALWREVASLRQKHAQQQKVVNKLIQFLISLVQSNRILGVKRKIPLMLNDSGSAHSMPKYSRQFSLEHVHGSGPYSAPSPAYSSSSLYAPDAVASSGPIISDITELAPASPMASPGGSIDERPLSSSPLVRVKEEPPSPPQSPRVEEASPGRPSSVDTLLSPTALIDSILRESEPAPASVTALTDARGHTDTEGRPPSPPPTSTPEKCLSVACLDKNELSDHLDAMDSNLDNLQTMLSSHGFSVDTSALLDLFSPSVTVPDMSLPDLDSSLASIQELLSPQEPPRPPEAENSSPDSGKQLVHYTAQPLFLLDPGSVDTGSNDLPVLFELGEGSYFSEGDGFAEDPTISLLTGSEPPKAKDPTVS

For TTCGCA, the binding signal (FLI1) was 1.23 fold enrichment (6-mer frequency, TF over GST control), the binding signal (ELK1) was 1.36 fold enrichment (6-mer frequency, TF over GST control) and the binding signal (GABPA) was 1.33 fold enrichment (6-mer frequency, TF over GST control). For the same sequence, the binding signal (ERG) was 1.29 fold enrichment (6-mer frequency, TF over GST control), the binding signal (ELF1) was 1.27 fold enrichment (6-mer frequency, TF over GST control) and the binding signal (EHF) was 1.34 fold enrichment (6-mer frequency, TF over GST control). For the same sequence, the binding signal (SPI1) was 1.32 fold enrichment (6-mer frequency, TF over GST control), the binding signal (SPIB) was 1.46 fold enrichment (6-mer frequency, TF over GST control) and the binding signal (ELK3) was 1.25 fold enrichment (6-mer frequency, TF over GST control). The binding signal (FEV) was 1.4 fold enrichment (6-mer frequency, TF over GST control), the binding signal (ETV5) was 1.15 fold enrichment (6-mer frequency, TF over GST control) and the binding signal (HSF1) was 1.31 fold enrichment (6-mer frequency, TF over GST control). For the same sequence, the binding signal (SPIC) was 1.32 fold enrichment (6-mer frequency, TF over GST control), the binding signal (ELF4) was 1.26 fold enrichment (6-mer frequency, TF over GST control) and the binding signal (ELK4) was 1.2 fold enrichment (6-mer frequency, TF over GST control). For the same sequence, the binding signal (ETV2) was 1.34 fold enrichment (6-mer frequency, TF over GST control), the binding signal (ELF3) was 1.11 fold enrichment (6-mer frequency, TF over GST control) and the binding signal (CRX) was 1.28 fold enrichment (6-mer frequency, TF over GST control). The binding signal (ETV1) was 1.32 fold enrichment (6-mer frequency, TF over GST control).
